# Results reported in PubChem BioAssay AID504467 (National Center for Advancing Translational Sciences (NCATS), 2011).
# Among all 330,000 compounds or so, about 7,700 (2.3%) were called active. Not shown: some 26% with an inconclusive outcome. This is one part of a sample in which actives are shown more often than they occur. A number with no mark means an inactive call. Calls follow the shape of the dose curve; as a rule, active = well fitted inhibition curve with a large enough effect; inconclusive = small, poorly fitted or top-dose-only effect, or effect the other way; inactive = flat fitted curve, though single readings scatter.
# Test: qHTS screen for small molecules that inhibit ELG1-dependent DNA repair in human embryonic kidney (HEK293T) cells expressing luciferase-tagged ELG1; also: nearly all actives have a fitted effect of over 55% in size
# Conditions: HEK293T ELG1-luciferase reporter, luminescence, 16 h, DNA damage induced by 5-fluorouridine; series mostly up to 46.1 µM; activity change, negative = inhibition: at the top concentration
# Method in brief: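 HEK293T cells expressing luciferase-tagged ELG1 (2,000/well) received 5-Fluorouridine plus compound or DMSO for 16 hr at 37 °C. Luciferase was read by ONE-Glo luminescence after 30 min at room temperature.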
# % is scaled to controls: 0 for no effect and ±100 for the full control effect; potency is read from the fitted curve at half-maximal effect.
SMILES,"activity change, negative = inhibition",Potency
COc1cccc(C(=O)Nc2nnc(S(=O)(=O)N3CCOCC3)s2)c1,18.7%,–
CCC(C)(C)n1nnnc1C(c1ccccc1OC)N1CCSCC1 (stereo not given),0.736%,–
COc1ccc(-c2cc(C(=O)N(C)Cc3ccccc3)c3ccccc3n2)cc1,–,23.1 µM (active)
CC(=O)Nc1ccc(S(=O)(=O)NC(C)C(=O)OCCOc2ccc(F)cc2)cc1 (stereo not given),7.42%,–
Cc1nc(C(=O)Nc2ccc(Cl)cc2)sc1C1(C)CC(c2ccccc2)=NO1 (stereo not given),–,18.3 µM (active)
Cc1cccc(N2CC(C(=O)Nc3ccccc3N3CCCC3)CC2=O)c1C (stereo not given),-3.99%,–
COc1cccc(OC)c1C(=O)NC(=S)NCc1ccco1,14%,–
CC(C)(C)c1ccc(C(=O)N2CCN(CCNC(=O)C(=O)Nc3ccc(F)cc3)CC2)cc1,-5.49%,–
O=C(CN1CCCCC1)N1c2ccccc2Sc2ccc(C(F)(F)F)cc21,-0.87%,–
C#CCOc1ccccc1/C=C1/C(=O)ON=C1C,6.14%,–
COc1ccc(S(=O)(=O)N2CCN(CC(=O)N3CCOCC3)CC2)cc1OC,11.6%,–
O=C(Nc1ccccc1-c1nnn(CC(=O)N2CCN(c3ccccc3)CC2)n1)c1cccs1,–,23.1 µM (active)
CC(=O)c1c(C)oc2ccc(NS(=O)(=O)c3ccc(C(=O)O)cc3)cc12,–,inactive
Cc1cccc(S(=O)(=O)N2CN(CC3CCCO3)c3nc4ccccc4nc32)c1 (stereo not given),3.28%,–
COCCN1C(=O)C(=O)/C(=C(/O)c2ccc(S(=O)(=O)N3CCCCC3)cc2)C1c1ccc(OC)c(OC)c1 (stereo not given),6.1%,–
O=C(COC(=O)c1cc[n+]([O-])cc1)Nc1ccc(Cl)c(C(F)(F)F)c1,-11.3%,–
CC(C)(C)OC(=O)N1CCC(C(=O)NNC(=O)c2ccc(Cl)cc2Cl)CC1,12.8%,–
COc1ccccc1C(=O)NCC(=O)NCCSc1ccc(Br)cc1,0.299%,–
COc1ccc(-n2cnnc2SCC(=O)Nc2cccc(S(N)(=O)=O)c2)cc1,-5.02%,–
CCc1ccc(N(CC)c2ncnc3nc[nH]c23)cc1,–,4.11 µM (active)
COc1cccc(CNc2nc(C(F)(F)F)nc3ccccc23)c1,–,13 µM (active)
Cc1ccc(C2C3=C(Nc4[nH]n(-c5ccccc5)c(=O)c42)c2ccccc2C3=O)cc1 (stereo not given),-3.68%,–
O=C(c1ccc(Cl)c(Cl)c1)N1CCCC1,5.11%,–
Cc1ccccc1N1CCN(C2CCCN(C(=O)c3ocnc3C)C2)CC1 (stereo not given),-1.3%,–
O=C(NCCS(=O)(=O)N1CCN(c2ccccc2F)CC1)c1ccc(Br)o1,-0.534%,–

SMILES,"activity change, negative = inhibition",Potency
Cc1ccccc1NC(=O)Cc1nnc(SCC(=O)N2CCN(c3ccccc3)CC2)n1C,3.86%,–
CC(C)c1nc(N2CCOCC2)c(C#N)c2c1COC(C)(C)C2,-8.03%,–
Cc1nnnn1/C(=C\c1ccccc1)C(=O)OCC(=O)N1CC2(C)CC1CC(C)(C)C2 (stereo not given),–,20.6 µM (active)
CC(C)CCn1cnc2c1c(=O)n(CC(=O)NC(N)=O)c(=O)n2Cc1ccccc1,0.175%,–
CC(=O)N1c2ccc(S(=O)(=O)N3CCCC(C(=O)Nc4ccc(C)cc4C)C3)cc2CC1C (stereo not given),-24.7%,–
C/C(=N/NC(=O)c1ccncc1)c1ccc2c(c1)OCO2,0%,–
COc1ccc(-c2cc(C(=O)n3cnc4ccccc43)c3ccccc3n2)cc1,22%,–
CCOC(=O)N1CCN(C(=O)c2ccc3c(=O)n(CCc4ccc(OC)c(OC)c4)c(=O)[nH]c3c2)CC1,-21.5%,–
CC(Cc1cccs1)N(Cc1ccc(Cl)cc1)C(=O)c1ccncc1 (stereo not given),-6.31%,–
COc1cc(NC(=O)c2cc([N+](=O)[O-])ccc2Br)ccc1NC(=O)c1ccco1,25%,–
COc1ccc(C)cc1NC(=O)CN1c2cccc3cccc(c23)S1(=O)=O,-27.2%,–
Cc1cc2oc(=O)cc(CN(C)Cc3ccc(OC(F)F)cc3)c2cc1Cl,-14.2%,–
CCc1nn(CC(=O)N2CCN(c3cc(C)ccc3C)CC2)c(=O)c2cc3occc3n12,9.86%,–
COc1ccccc1C(=O)NCCC(=O)NCC(c1ccco1)N1CCCCC1 (stereo not given),10.2%,–
Cc1ccc(-c2nn(-c3ccccc3)cc2C(=O)NCCCN2CCCC2=O)cc1,-12.5%,–
CC(=O)c1cccc(NC(=O)c2ccncc2)c1,-4.98%,–
Cc1[nH]c(=O)c(C(=O)/C=C/c2ccccc2)c2c1CCCC2,–,8.2 µM (active)
Cc1ccc2[nH]c(=O)c(CN(CCCN(C)C)C(=O)Nc3cccc(Cl)c3)cc2c1,0%,–
COc1ccccc1NS(=O)(=O)c1ccc(C)c(C(=O)NCC(c2ccco2)N(C)C)c1 (stereo not given),7.5%,–
Cc1ccc(C)c(N2CCN(C(=O)CCCn3c(=O)c4cccn4c4cccnc43)CC2)c1,–,18.3 µM (active)
CCn1nc(C)c(NC(=O)/C=C/c2ccc(OC)c(COc3ccc(Br)cc3)c2)c1C,–,6.51 µM (active)
CCN(CC)c1ccc(NC(=O)CN2C(=O)NC3(CCc4ccccc43)C2=O)cc1 (stereo not given),5.28%,–
CCN(Cc1ccccc1)C(=O)Cc1ccc(OC)c(S(=O)(=O)N2CCOCC2)c1,-2.15%,–
Cn1c(=O)c2c(nc(NCc3ccccc3)n2CC(N)=O)n(C)c1=O,-6.05%,–
COc1ccc2nc3n(c(=O)c2c1)-c1cc(C)ccc1C(=O)NC3Cc1ccc(O)cc1 (stereo not given),-0.966%,–
